{"source": "PubChem BioAssay (NCATS)", "note": "Results filed as inconclusive are left out. Where a call stands in place of a potency, no number is given. Calls of active or inactive are those of the source. The call rests on the fitted dose curve; in most records, active means well fitted inhibition curve with a large enough effect; inconclusive means small, poorly fitted or top-dose-only effect; inactive means no such curve, though single readings can be large or run the other way. Potency means the concentration at half of the fitted maximal effect.", "data": [{"target": "Papain (Carica papaya) (UniProt P00784)", "sequence (P00784 whole entry, looked up)": "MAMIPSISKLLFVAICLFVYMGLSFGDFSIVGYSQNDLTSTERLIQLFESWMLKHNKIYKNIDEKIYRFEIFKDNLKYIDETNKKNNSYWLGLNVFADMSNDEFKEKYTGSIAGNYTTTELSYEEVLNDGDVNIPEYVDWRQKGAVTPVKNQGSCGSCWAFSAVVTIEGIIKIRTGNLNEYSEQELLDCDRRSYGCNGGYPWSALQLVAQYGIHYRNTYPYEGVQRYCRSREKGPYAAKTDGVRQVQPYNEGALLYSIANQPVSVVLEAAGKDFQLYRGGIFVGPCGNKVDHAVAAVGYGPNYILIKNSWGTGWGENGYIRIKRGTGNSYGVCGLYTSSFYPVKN", "experiment": "Primary qHTS assay for inhibitors of the protease papain (AID 1645873);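 further: papain turnover of Z-FR-AMC read as the AMC fluorescence gain over 10 min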", "settings": "papain Z-FR-AMC cleavage, AMC fluorescence; series mostly up to 49.8 µM", "values": [{"smiles": "CC[C@@H](C)[C@H]1O[C@]2(CC[C@H]1C)C[C@@H]1C[C@@H](CC=C(C)[C@@H](O[C@H]3C[C@H](OC)[C@@H](O[C@H]4C[C@H](OC)[C@@H](O)[C@H](C)O4)[C@H](C)O3)[C@@H](C)C=CC=C3CO[C@@H]4[C@H](O)C(C)=C[C@@H](C(=O)O1)[C@]34O)O2", "Potency": "inactive"}, {"smiles": "O=C(O)c1cc(=O)c2ccccc2[nH]1", "Potency": "inactive"}, {"smiles": "O=S(=O)(c1cccc2c(I)cccc12)N1CCCNCC1", "Potency": "inactive"}, {"smiles": "O=C(Nc1cccc(C(=O)Nc2ccc(S(=O)(=O)O)c3cc(S(=O)(=O)O)cc(S(=O)(=O)O)c23)c1)Nc1cccc(C(=O)Nc2ccc(S(=O)(=O)O)c3cc(S(=O)(=O)O)cc(S(=O)(=O)O)c23)c1", "Potency": "3.16 µM (active)"}]}]}
